What all share (experiment): protein-binding microarray (PBM); PBM: ~300 nM protein, 6 mM HEPES pH 7.8, 80 mM KCl, 0.5 mM EDTA, 0.5 mM EGTA, 6% glycerol, 35 ng/ul poly-dIdC, 1% milk, 1 h, room temperature; Ap Aiptasia and Nv Nematostella (sea anemones) / Co Capsaspora / Aq Amphimedon (sponge) / Dm Drosophila / Hu human; RHD is the Rel homology domain; high values mean tight binding
What all share (details): dsDNA, one strand shown

One experiment addresses T1, GST-Ap-NF-kB RHD (Exaiptasia pallida (Aiptasia), UniProt A0A913YAJ5 2-422).
T1 sequence: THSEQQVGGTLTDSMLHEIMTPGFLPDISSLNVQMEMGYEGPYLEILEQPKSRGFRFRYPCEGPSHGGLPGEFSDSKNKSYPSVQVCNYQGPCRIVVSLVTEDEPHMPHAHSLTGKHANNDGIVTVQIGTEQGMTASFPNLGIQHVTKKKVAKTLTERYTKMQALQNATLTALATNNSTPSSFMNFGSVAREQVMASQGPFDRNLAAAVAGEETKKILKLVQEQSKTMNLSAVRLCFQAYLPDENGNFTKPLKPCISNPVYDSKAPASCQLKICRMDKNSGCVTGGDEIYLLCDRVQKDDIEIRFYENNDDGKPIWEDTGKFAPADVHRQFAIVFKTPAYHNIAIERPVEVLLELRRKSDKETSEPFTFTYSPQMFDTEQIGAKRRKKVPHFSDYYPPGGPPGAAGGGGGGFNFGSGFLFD

The target of experiment [1] is T2, GST-Nv-NF-kB (Cys allele) (Nematostella vectensis, UniProt E5G601 2-411).
T2 sequence: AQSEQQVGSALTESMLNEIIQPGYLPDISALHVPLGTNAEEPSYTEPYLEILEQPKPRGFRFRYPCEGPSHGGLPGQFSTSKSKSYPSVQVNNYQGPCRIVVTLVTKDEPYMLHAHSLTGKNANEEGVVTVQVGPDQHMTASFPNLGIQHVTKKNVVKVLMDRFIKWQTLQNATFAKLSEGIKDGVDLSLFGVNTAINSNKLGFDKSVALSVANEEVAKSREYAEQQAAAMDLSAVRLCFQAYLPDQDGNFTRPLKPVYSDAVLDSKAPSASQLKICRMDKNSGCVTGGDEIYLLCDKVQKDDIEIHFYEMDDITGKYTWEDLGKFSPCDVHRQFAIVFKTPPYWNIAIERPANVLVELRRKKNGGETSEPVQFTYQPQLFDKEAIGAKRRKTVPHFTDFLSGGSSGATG

In the next experiment the target is T3, GST-Co-NF-kB (Capsaspora owczarzaki, UniProt F1ARL5 200-546).
T3 sequence: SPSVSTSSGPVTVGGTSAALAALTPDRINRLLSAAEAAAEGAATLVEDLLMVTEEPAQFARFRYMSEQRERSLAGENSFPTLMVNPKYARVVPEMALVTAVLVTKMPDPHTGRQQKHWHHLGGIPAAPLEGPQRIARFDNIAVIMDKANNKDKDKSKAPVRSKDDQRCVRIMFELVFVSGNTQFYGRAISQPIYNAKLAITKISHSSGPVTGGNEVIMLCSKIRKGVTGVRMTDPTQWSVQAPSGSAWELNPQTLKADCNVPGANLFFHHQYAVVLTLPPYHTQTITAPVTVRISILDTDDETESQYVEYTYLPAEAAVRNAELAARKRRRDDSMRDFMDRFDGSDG

The next experiment has as its target T4, GST-Dm-Relish (Drosophila melanogaster, UniProt Q94527 99-473).
T4 sequence: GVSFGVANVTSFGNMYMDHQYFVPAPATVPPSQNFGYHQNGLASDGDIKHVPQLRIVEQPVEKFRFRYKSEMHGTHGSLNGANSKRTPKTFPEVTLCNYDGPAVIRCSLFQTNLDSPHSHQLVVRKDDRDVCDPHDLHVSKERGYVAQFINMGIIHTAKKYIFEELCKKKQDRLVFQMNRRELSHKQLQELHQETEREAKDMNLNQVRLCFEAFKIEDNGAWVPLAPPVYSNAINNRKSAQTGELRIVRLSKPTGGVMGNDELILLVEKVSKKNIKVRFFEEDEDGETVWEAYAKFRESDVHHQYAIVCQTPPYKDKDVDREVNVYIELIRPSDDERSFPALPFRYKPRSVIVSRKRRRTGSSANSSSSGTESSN

For the next experiment, the target named is T5, GST-Aq-NF-kB (Amphimedon queenslandica, UniProt A9Y5G7 2-389).
T5 sequence: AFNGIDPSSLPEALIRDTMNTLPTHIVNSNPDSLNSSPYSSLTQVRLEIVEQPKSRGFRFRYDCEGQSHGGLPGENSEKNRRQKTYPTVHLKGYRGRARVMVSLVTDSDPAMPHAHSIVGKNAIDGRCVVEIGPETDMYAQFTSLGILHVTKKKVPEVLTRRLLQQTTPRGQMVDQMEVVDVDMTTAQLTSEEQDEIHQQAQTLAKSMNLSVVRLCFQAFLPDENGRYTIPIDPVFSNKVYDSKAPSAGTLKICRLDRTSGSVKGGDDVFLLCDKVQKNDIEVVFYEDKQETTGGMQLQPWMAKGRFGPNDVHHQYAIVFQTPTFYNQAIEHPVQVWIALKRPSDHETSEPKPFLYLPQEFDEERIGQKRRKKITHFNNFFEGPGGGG

For another experiment, the target named is GST-Hu-p50 (Homo sapiens, UniProt P19838 7-356).
GST-Hu-p50, sequence (P19838 7-356): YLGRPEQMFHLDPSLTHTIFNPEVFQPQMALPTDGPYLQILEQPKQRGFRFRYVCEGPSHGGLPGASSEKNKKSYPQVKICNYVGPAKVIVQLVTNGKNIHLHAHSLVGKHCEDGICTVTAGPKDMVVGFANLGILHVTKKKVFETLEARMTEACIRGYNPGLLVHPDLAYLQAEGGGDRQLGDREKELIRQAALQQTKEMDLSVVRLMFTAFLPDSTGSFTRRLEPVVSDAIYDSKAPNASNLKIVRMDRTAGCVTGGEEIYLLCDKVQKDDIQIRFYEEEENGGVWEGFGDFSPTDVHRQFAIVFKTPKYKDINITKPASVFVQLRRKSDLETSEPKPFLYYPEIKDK

As to “CCGATTAACATCAAAAGCCCCCCTGATGTTAATCGGGTCTTGATTCGCTTGACGCTGCTG”, the binding signal with GST-Ap-NF-kB RHD was 5.96 z-score; in experiment [1] it was 6 z-score; in the experiment with GST-Co-NF-kB, 4.6 z-score; with GST-Dm-Relish, 8.42 z-score; in the experiment with GST-Aq-NF-kB, 6.73 z-score; in the experiment with GST-Hu-p50, 5.72 z-score.

Turning to “CCGATTAACATCAGGGACTTTAATGATGTTAATCGGGTCTTGATTCGCTTGACGCTGCTG”, the binding signal in the experiment with GST-Ap-NF-kB RHD is 4.47 z-score; in experiment [1] it was 5.92 z-score; with GST-Co-NF-kB, 1.03 z-score; with GST-Dm-Relish, 5.04 z-score; with GST-Aq-NF-kB, 5.12 z-score; in the experiment with GST-Hu-p50 it was 5.02 z-score.

On to “CCGATTAACATCACGAAAACCCCTGATGTTAATCGGGTCTTGATTCGCTTGACGCTGCTG”, for which the binding signal worked out at 6.45 z-score with GST-Ap-NF-kB RHD; 5.36 z-score in experiment [1]; 2.45 z-score in the experiment with GST-Co-NF-kB; 7.06 z-score in the experiment with GST-Dm-Relish; 5.3 z-score with GST-Aq-NF-kB; 6.06 z-score with GST-Hu-p50.

For the sequence “CCGATTAACATCAGGAGTTCCCATGATGTTAATCGGGTCTTGATTCGCTTGACGCTGCTG”, the binding signal in the experiment with GST-Ap-NF-kB RHD came to 2.2 z-score; in experiment [1] it was 2.14 z-score; in the experiment with GST-Co-NF-kB it was 1.68 z-score; in the experiment with GST-Dm-Relish, 6.1 z-score; in the experiment with GST-Aq-NF-kB it was 3.51 z-score; with GST-Hu-p50, 1.53 z-score.

Regarding “CCGATTAACATCAAACTCCCCCGTGATGTTAATCGGGTCTTGATTCGCTTGACGCTGCTG”, the binding signal stood at 6.89 z-score in the experiment with GST-Ap-NF-kB RHD; 5.44 z-score in experiment [1]; 7.66 z-score with GST-Co-NF-kB; 5.92 z-score with GST-Dm-Relish; 5.84 z-score with GST-Aq-NF-kB; 6.48 z-score with GST-Hu-p50.

As for “CCGATTAACATCAGAAATGCCCCTGATGTTAATCGGGTCTTGATTCGCTTGACGCTGCTG”, the binding signal with GST-Ap-NF-kB RHD was 4.03 z-score; in experiment [1] it was 5.61 z-score; with GST-Co-NF-kB, 1.98 z-score; with GST-Dm-Relish, 4.09 z-score; with GST-Aq-NF-kB it was 5.32 z-score; with GST-Hu-p50, 5.55 z-score.

Take “CCGATTAACATCAGGGATTTTTATGATGTTAATCGGGTCTTGATTCGCTTGACGCTGCTG”: the binding signal with GST-Ap-NF-kB RHD was 5.66 z-score; in experiment [1] it was 6.48 z-score; with GST-Co-NF-kB, 1.77 z-score; with GST-Dm-Relish, 7.93 z-score; with GST-Aq-NF-kB, 6.66 z-score; in the experiment with GST-Hu-p50 it was 5.31 z-score.

On to “CCGATTAACATCAAAATTCCCGATGATGTTAATCGGGTCTTGATTCGCTTGACGCTGCTG”, for which the binding signal worked out at 4.37 z-score with GST-Ap-NF-kB RHD; 6.05 z-score in experiment [1]; 4.55 z-score in the experiment with GST-Co-NF-kB; 5.06 z-score with GST-Dm-Relish; 4.93 z-score in the experiment with GST-Aq-NF-kB; 4.38 z-score with GST-Hu-p50.

With “CCGATTAACATCAAAATCACCCCTGATGTTAATCGGGTCTTGATTCGCTTGACGCTGCTG”, the binding signal stood at 4.66 z-score in the experiment with GST-Ap-NF-kB RHD; 2.97 z-score in experiment [1]; 5.02 z-score in the experiment with GST-Co-NF-kB; 5.22 z-score in the experiment with GST-Dm-Relish; 3.41 z-score with GST-Aq-NF-kB; 4.39 z-score with GST-Hu-p50.

In the case of “CCGATTAACATCACAACGACCCCTGATGTTAATCGGGTCTTGATTCGCTTGACGCTGCTG”, the binding signal came out at 2.27 z-score with GST-Ap-NF-kB RHD; 1.3 z-score in experiment [1]; 1.28 z-score with GST-Co-NF-kB; 1.08 z-score with GST-Dm-Relish; 2.48 z-score with GST-Aq-NF-kB; 1.12 z-score with GST-Hu-p50.

Regarding “CCGATTAACATCAGACAACCCCCTGATGTTAATCGGGTCTTGATTCGCTTGACGCTGCTG”, the binding signal with GST-Ap-NF-kB RHD stood at 5.23 z-score; in experiment [1] it was 4.47 z-score; in the experiment with GST-Co-NF-kB, 1.95 z-score; with GST-Dm-Relish, 5.15 z-score; with GST-Aq-NF-kB, 4.98 z-score; with GST-Hu-p50, 5.28 z-score.

For “CCGATTAACATCAAAAGCCCCCATGATGTTAATCGGGTCTTGATTCGCTTGACGCTGCTG”, the binding signal with GST-Ap-NF-kB RHD was 5.8 z-score; in experiment [1] it was 6.19 z-score; with GST-Co-NF-kB, 2.08 z-score; with GST-Dm-Relish it was 6.91 z-score; in the experiment with GST-Aq-NF-kB it was 6.49 z-score; with GST-Hu-p50, 6.29 z-score.

In the case of “CCGATTAACATCAGGGGGTTATATGATGTTAATCGGGTCTTGATTCGCTTGACGCTGCTG”, the binding signal turned out to be 6.77 z-score with GST-Ap-NF-kB RHD; 5.64 z-score in experiment [1]; 3.18 z-score with GST-Co-NF-kB; 6.58 z-score in the experiment with GST-Dm-Relish; 6.3 z-score in the experiment with GST-Aq-NF-kB; 5.59 z-score with GST-Hu-p50.

The values above are taken from paper PMC5700166.
